Rows were chosen to be rich in hits. Some 3.5% of all compounds tested hit in one or more screens of this group.
PG9 binder – binders of HIV-1 gp120 antibody PG9, primary screen, biochemical, TR-FRET; TR-FRET gp120-PG9 antibody binding; HIV-1 gp120 / PG9 antibody interaction; inhibition, % at 6.7 µM; 0.43% of 360,000 active; in the data active = inhibition above about 8.5%
LEDGF integ inh – blockers of LEDGF/p75-dependent integrase strand transfer – biochemical, TR-FRET, high throughput, primary screen | HIV-1 integrase (with human LEDGF/p75) | TR-FRET IN-LEDGF/p75 DNA integration, Eu/Cy5 | inhibition, % at 3.7 µM | 0.64% of 370,000 active;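 active = inhibition above the screen-wide mean plus 3 SD, cut at about 13% in these data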;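 also: signal is the Cy5 over europium emission ratio at 671 and 618 nm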
UHRF1 MBD2 ctr – UHRF1 methylated DNA binding inhibitors, primary screen, counter-screen for MBD2 inhibitor project, biochemical, TR-FRET, human UHRF1, single concentration; UHRF1 binding to methylated oligo; inhibition, % at 4.4 µM; 0.75% of 370,000 active; AID 687016, 2013; in the data active = inhibition above about 21%;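 also: UHRF1 SRA domain binding a hemimethylated CpG hairpin DNA probe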
MBD2 inh – inhibitors of MBD2 binding to methylated DNA, primary screen, biochemical, TR-FRET, DNA-binding domain, human | Methyl-CpG-binding domain protein 2 (Homo sapiens), Q9UBB5 | MBD2 binding to methylated oligonucleotide | inhibition, % at 4.4 µM | 0.31% of 370,000 active; in the data active = inhibition above about 13%
Target sequence (Q9UBB5 whole entry, looked up, the tested form may be a part): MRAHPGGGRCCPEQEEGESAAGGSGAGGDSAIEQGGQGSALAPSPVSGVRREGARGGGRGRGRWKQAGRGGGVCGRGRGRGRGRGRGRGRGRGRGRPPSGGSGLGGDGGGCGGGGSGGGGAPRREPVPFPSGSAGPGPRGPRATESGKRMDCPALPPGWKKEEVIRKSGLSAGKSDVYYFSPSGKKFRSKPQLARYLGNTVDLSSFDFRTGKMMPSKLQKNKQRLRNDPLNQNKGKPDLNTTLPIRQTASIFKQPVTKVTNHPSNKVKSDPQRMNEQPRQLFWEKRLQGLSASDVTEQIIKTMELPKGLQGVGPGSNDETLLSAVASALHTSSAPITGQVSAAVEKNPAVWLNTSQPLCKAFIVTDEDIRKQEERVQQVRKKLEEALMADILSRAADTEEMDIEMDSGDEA
rCAG binder – binders of r(CAG) RNA repeats, primary screen, biochemical, fluorescence | 1.3% of 370,000 active | r(CAG) RNA repeat, TO-PRO-1 dye displacement fluorescence | AID 651821, 2012 | inhibition, % at 3 µM;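 active = inhibition above the plate cutoff, the mean of all test compounds on that plate plus 3 SD, cut at about 35% in these data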;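 also: higher means more dye released from RNA so lower well fluorescence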
DNMT1 inh – human DNMT1 methyltransferase inhibitors, primary screen, biochemical, molecular beacon, fluorescence, HinP1I cleavage, uHTS | DNA (cytosine-5)-methyltransferase 1 (Homo sapiens), P26358 | inhibition (reported as % activation of signal), % at 10 µM | AID 588458, 2011 | 0.83% of 360,000 active; in the data active = inhibition above about 50%
PG9 bind confirm – binders of anti-gp120 antibody PG9, confirmation, biochemical, TR-FRET; 90% of 1,500 active; AID 651571, 2012; shares compounds with PG9 binder; inhibition, % at 6.7 µM; TR-FRET PG9 antibody binding; in the data active = inhibition above about 9%
PGV04 counter – binders of control antibody PGV04, counter-screen for PG9 antibody binder project, biochemical, TR-FRET, distinct HIV envelope site | shares compounds with PG9 binder | TR-FRET PGV04 antibody-gp120 binding | inhibition, % at 6.7 µM | 95% of 1,500 active; in the data active = inhibition above about 9.5%
Each line names hits and unclear results; the compound was inactive in the other large screens (follow-up assays come after a bar, where shown).

COc1ccc(S(=O)(=O)NNC(=O)c2cc3c4ccccc4n(C)c3s2)cc1	PG9 binder 18 | PG9 bind confirm 19 | PGV04 counter 31
CCOC(=O)CSc1nc2cc3c(cc2cc1C#N)OCO3	PG9 binder 48.6 | PG9 bind confirm 43.5 | PGV04 counter 62.4
CCCc1cc(=O)oc2cc(OC(C)C(=O)NCc3ccccn3)c(Cl)cc12 (stereo unspecified)	none
O=C(CSc1ncnc2c1oc1ccccc12)Nc1cccc(Cl)c1	PG9 binder 81 | PG9 bind confirm 81 | PGV04 counter 94
CCOc1cc(NC(=S)NC)c(OCC)cc1NC(=O)c1ccco1	none
C[C@H]1COC(=O)[C@H](NC(=O)OCC2c3ccccc3-c3ccccc32)C/C=C\C[C@H](CC(=O)N(CCO)Cc2ccccc2)C(=O)N1	none
CCOC(=O)N(C)C[C@H]1OCc2cnnn2CCCC(=O)N([C@H](C)CO)C[C@H]1C	none
CN(C(=O)COC(=O)c1cncc(Br)c1)C1CCS(=O)(=O)C1 (stereo unspecified)	none
CCCC(=O)Nc1ccc(C(=O)Nc2ccc([N+](=O)[O-])cc2OC)cc1	PG9 binder 10 | PG9 bind confirm 9.5 | PGV04 counter 17
O=C(c1ccccc1)c1ccc(Oc2ccc([N+](=O)[O-])cc2[N+](=O)[O-])cc1	none
Cc1ccc(-c2cc(C(=O)O)c3cc(Br)ccc3n2)s1	PG9 binder 23 | PG9 bind confirm 28 | PGV04 counter 43
CCSc1nnc(NC(=O)c2csc3c2CCCC3)s1	PG9 binder 9.2 | PG9 bind confirm 24 | PGV04 counter 38
COc1ccc(C(=O)/C=C/c2ccc(O)cc2)c2c1CC(O)C(C)(C)O2 (stereo unspecified)	none
CCn1c2ccccc2c2cc(NC(=O)C(C)C)ccc21	none
COC(=O)C1(Cc2ccccc2)NC(c2ccc(F)cc2)C2C(=O)N(C)C(=O)C21 (stereo unspecified)	none
Cc1nc(SCC(=O)Nc2ccc(F)cc2)c2oc3ccccc3c2n1	PG9 binder 45 | PG9 bind confirm 78 | PGV04 counter 85
CCn1c(Cc2ccccc2)nnc1SCC(=O)Nc1nc2ccccc2s1	PG9 binder 17 | PG9 bind confirm 29 | PGV04 counter 40
Cc1ccc(C2c3c(n[nH]c3C)C(=O)N2Cc2ccccc2)cc1 (stereo unspecified)	none (no result: DNMT1 inh)
CCOC(=O)C1=CCN(S(=O)(=O)c2ccc(C)cc2)C1c1cccc(F)c1 (stereo unspecified)	none
Cc1cccc(NC(=O)CSc2nc(-c3ccccc3)c(C#N)c(=O)[nH]2)c1C	none
NC(N)=NS(=O)(=O)c1ccc(NC(=S)NC(=O)c2ccc3c(c2)OCO3)cc1	PG9 binder 9.5 | PG9 bind confirm 15 | PGV04 counter 22
CC[C@@H](C)[C@H](NC(=O)Cc1c(C)c2cc3c(C)coc3c(C)c2oc1=O)C(=O)O	none
COC(=O)C1=C(O)/C(=C\c2ccc(OCC(=O)Nc3ccccc3)cc2)N=C1C	none
OCc1cccc(-c2csc(C(O)c3ccco3)n2)c1 (stereo unspecified)	none
COCCNC(=O)C1CCCN(C(=O)COc2ccc(C(C)(C)C)cc2)CC1 (stereo unspecified)	none
COC(=O)c1cc(Cl)c(NC(=O)c2cc3ccccc3o2)cc1OC	PG9 binder 8.7 | PG9 bind confirm inactive | PGV04 counter 38
COc1ccc(/C=C/C(=O)Oc2cccc(/C=N/NC(=O)COc3c(C)cccc3C)c2)cc1	PG9 binder 9.5 | PG9 bind confirm 11 | PGV04 counter 16
CON(c1nc(Cl)nc(N(C)C)n1)S(=O)(=O)c1ccc(C)cc1	PG9 binder 10 | PG9 bind confirm inactive | PGV04 counter inactive

Screens deposited in PubChem by several laboratories.
